High-throughput results: PubChem, The Scripps Research Institute Molecular Screening Center
Only some compounds are listed: those with a hit (about 2.9% of all), similar ones and a draw of the others.
PAFAH1B2 inh = PAFAH1B2 enzyme inhibitors, primary screen, biochemical, fluorescence polarization, human. Platelet-activating factor acetylhydrolase IB subunit alpha2 (Homo sapiens), P68402. actives 1.2% (n = 340,000). inhibition, % at 3.39 µM. recombinant PAFAH1B2, FP-rhodamine activity probe;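 active = inhibition above the mean of all tested compounds plus 3 SD, cut at about 24% in these data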
PAFAH1B3 FP inh = PAFAH1B3 enzyme inhibitors, primary screen, biochemical, fluorescence polarization, human | Platelet-activating factor acetylhydrolase IB subunit alpha1 (Homo sapiens), Q15102 | recombinant PAFAH1B3, FP-rhodamine probe | inhibition, % at 3.39 µM | actives 0.28% (n = 340,000);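 active = inhibition above the screen-wide average of all tested compounds plus 3 SD, cut at about 25% in these data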
PAFAH2 inh = PAFAH2 enzyme inhibitors, primary screen, biochemical, fluorescence polarization, human. Platelet-activating factor acetylhydrolase 2, cytoplasmic (Homo sapiens), Q99487. recombinant PAFAH2, FP-rhodamine activity probe. inhibition, % at 3.39 µM. actives 0.99% (n = 340,000). AID 492956, 2010;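 active = inhibition above the mean over all tested compounds plus 3 SD, cut at about 30% in these data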;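 also: inhibitors block probe labeling of enzyme so polarization drops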
pPAFAH FP inh = pPAFAH enzyme inhibitors, primary screen, biochemical, fluorescence polarization, human | recombinant pPAFAH, FP-rhodamine probe fluorescence polarization | AID 463082, 2010 | actives 1.5% (n = 330,000) | Platelet-activating factor acetylhydrolase (Homo sapiens), Q13093 | inhibition, % at 3.39 µM;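 active = inhibition above the mean inhibition across the screen plus 3 SD, cut at about 25% in these data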;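 also: inhibitors block binding of the rhodamine activity-based probe so polarization drops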
Target sequence (Q13093 whole entry, looked up): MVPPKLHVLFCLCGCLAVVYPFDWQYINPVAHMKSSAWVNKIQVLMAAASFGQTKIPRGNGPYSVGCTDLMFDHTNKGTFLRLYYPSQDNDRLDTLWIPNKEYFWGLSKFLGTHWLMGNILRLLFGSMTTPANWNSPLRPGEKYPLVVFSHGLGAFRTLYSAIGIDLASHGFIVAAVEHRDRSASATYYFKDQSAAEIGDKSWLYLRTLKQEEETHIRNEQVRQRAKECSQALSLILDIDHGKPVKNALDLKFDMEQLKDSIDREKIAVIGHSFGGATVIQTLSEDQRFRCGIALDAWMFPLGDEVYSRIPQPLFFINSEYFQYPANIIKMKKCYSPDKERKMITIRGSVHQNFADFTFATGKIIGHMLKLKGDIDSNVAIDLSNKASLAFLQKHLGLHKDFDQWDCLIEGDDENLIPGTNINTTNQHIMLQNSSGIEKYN
EBNA-1 inhibitor = EBNA-1 DNA-binding inhibitors, primary screen, biochemical, fluorescence polarization; inhibition, % at 14.8 µM; actives 0.34% (n = 300,000); in the data active = inhibition above about 28%
ZTA counter = counter-screen for EBNA-1 inhibitors: inhibitors of Epstein-Barr virus ZTA; actives 0.15% (n = 320,000); P03206; inhibition, % at 11 µM; ZTA-DNA binding, fluorescence polarization; in the data active = inhibition above about 33%
pPAFAH FP conf = pPAFAH (PLA2G7) enzyme inhibitors, confirmation, biochemical, fluorescence polarization, human; recombinant pPAFAH, FP-Rh probe fluorescence polarization; inhibition, % at 3.39 µM; actives 72% (n = 2,300); AID 463230, 2010; shares compounds with pPAFAH FP inh;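 active = mean inhibition of the triplicate above the hit cutoff set for the earlier primary screen, cut at about 25% in these data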
Numbers stand for hits; – = inactive; · = no result given.

SMILES	PAFAH1B2 inh	PAFAH1B3 FP inh	PAFAH2 inh	pPAFAH FP inh	EBNA-1 inhibitor	ZTA counter	pPAFAH FP conf
Cc1ccc(C(=O)CN(CCC(=O)O)C(=O)c2ccncc2)cc1	–	–	–	–	–	–	·
CCN1/C(=C/C=C/c2oc3ccc(-c4ccccc4)cc3[n+]2CC)Oc2ccc(-c3ccccc3)cc21	26.3	–	–	59.4	–	–	–
Cc1ccc(NC(=S)N2CC(C)OC(C)C2)cc1C (centres undefined)	–	–	–	·	·	·	·
Cc1ccc(OCC(=O)Nc2ccccc2[N+](=O)[O-])c(Br)c1	–	–	–	–	–	–	·
N#C/C(=N\Nc1ccc(Cl)c(Cl)c1)C(=O)C1CC1	·	·	·	40.9	–	–	40.1
CCOc1ccc(/C=C/C(=O)c2cc(Br)ccc(=O)c2O)cc1	–	–	–	37.8	–	–	27.7
COc1nc2ccccc2nc1OC	–	–	–	–	–	–	·
CCOC(=O)c1cc(C#N)c(SCC(N)=O)[nH]c1=O	–	–	–	50.6	–	–	–
CCOC(=O)c1nnn(-c2nonc2-n2cccc2)c1CN1CCC(C)CC1	–	–	–	–	–	–	·
CC(OC(=O)c1ccc(Cl)cc1)C(=O)NCc1ccc2c(c1)OCO2 (centres undefined)	–	–	–	53.7	·	–	–
CC1(C)CC(=O)C2=C(C1)OC(N)=C(C#N)C2c1cc2c(cc1[N+](=O)[O-])OCO2 (centres undefined)	–	–	–	–	–	–	·
O=C(CCCSc1ccccc1)Nc1nc(-c2ccco2)c(-c2ccco2)s1	–	–	–	56.1	–	–	–
CCOc1ccc(CCNS(=O)(=O)c2cc3c(cc2C)NC(=O)CO3)cc1OCC	–	–	–	–	–	–	·
CC(=O)c1c(OC(=O)c2ccccc2)c2ccccc2n1C	–	–	–	81.5	–	–	–
NC(=O)CC(NC(=O)Cc1cccc2ccccc12)c1ccc(NC2CC3CCC2C3)c([N+](=O)[O-])c1 (centres undefined)	–	–	–	–	–	–	·
CCOC(=O)c1ccc(NS(=O)(=O)c2ccc(-c3coc(C)n3)cc2)cc1	–	–	–	–	–	–	·
C=CCN=C(NC#N)SCC(=O)c1cccc(OC)c1	–	–	–	60.9	–	–	–
O=C(CCN1C(=O)/C(=C/C=C/c2ccccc2)SC1=S)Nc1nccs1	–	–	–	–	–	–	·
Cc1cnc(C(=O)OCC(=O)C23CC4CC(CC(C4)C2)C3)cn1	–	–	–	–	–	–	·
O=C(O)CSc1cc(C(=O)c2cc(F)ccc2O)cn2c(=O)c3c(-c4ccccc4)csc3nc12	–	–	–	53.1	–	–	65.0
Cc1onc(-c2ccccc2Cl)c1C(=O)NNC(=O)c1cccc(F)c1	–	–	–	–	–	–	·
CN(C(=O)CN1CCN(c2cnn(-c3ccccc3)c(=O)c2Cl)CC1)C1CCS(=O)(=O)C1 (centres undefined)	–	–	–	–	·	–	·
O=C(O)CCc1ccc(-c2ccc(Br)cc2)n1Cc1ccco1	–	–	–	45.5	–	–	33.0
Cc1cc(/C=N/Nc2ccc([N+](=O)[O-])cn2)c(C)n1-c1ccc(C(=O)O)cc1	–	–	–	53.8	–	–	–
COC(=O)C1(c2ccccc2)NC(c2ccc(O)cc2)C2C(=O)N(c3ccc4c(c3)OCO4)C(=O)C21 (centres undefined)	–	–	–	–	–	–	·
SMILES	PAFAH1B2 inh	PAFAH1B3 FP inh	PAFAH2 inh	pPAFAH FP inh	EBNA-1 inhibitor	ZTA counter	pPAFAH FP conf
O=C(Oc1ccc(Cl)cc1)N1CCOCC1	–	–	–	–	–	–	·
Cc1cc(C)cc(C(=O)OCC(=O)NC(=O)NC2CCCC2)c1	–	–	–	–	·	–	·
CCN1CCN(CCOc2cccc(Oc3ccccc3)c2)CC1	–	–	–	–	–	–	·
COCCn1c(SCC(=O)NC2CCCCC2)nnc1-c1ccncc1	–	–	–	–	–	–	·
CC(NCC(=O)NC(=O)NC1CCCC1)c1ccc(Cl)cc1Cl (centres undefined)	–	–	–	58.1	–	–	–
CC1(C)CC(CCC(=O)NC(=S)Nc2ccccc2Cl)C(=O)O1 (centres undefined)	–	–	–	–	–	–	·
CC(C)(C)OC(=O)N1CCC[C@H]1C(=O)NCc1ccc(Cl)cc1Cl	–	–	–	–	–	–	·
CCc1ccc(/C=C/C(=O)c2cc(Br)ccc(=O)c2O)cc1	–	–	34.2	70.0	–	–	42.9
COc1ccccc1OCCNC(=O)c1ccc(NC(=O)CC2SC(N3CCCC3)=NC2=O)cc1 (centres undefined)	–	–	–	·	·	·	·
CC(=O)N1CCc2c(sc(NC(=O)CS(=O)(=O)c3ccc(F)cc3)c2C#N)C1	–	–	–	42.9	–	–	–
Cc1ccc(C(=O)n2nc(-c3ccccc3)nc2NCc2ccco2)cc1	–	–	–	74.2	–	–	–
O=c1cc(-c2ccccc2Cl)oc2c(NS(=O)(=O)c3cc(Cl)cc(Cl)c3O)ccc(O)c12	–	–	–	41.4	–	–	78.1
Cc1cc(C(=O)NNC(=O)/C=C/c2ccc(F)cc2)c(C)o1	–	–	–	–	–	–	·
O=C(Oc1ccc(Oc2ccccc2)cc1)N1CCC(O)CC1	–	–	–	93.6	–	–	92.4
O=C(Oc1ccc(-c2ccccc2)cc1)N1CCOCC1	–	–	32.2	94.3	–	–	97.9
Cc1ccc(S(=O)(=O)Nc2cc(Cl)c(O)c3ncccc23)cc1	–	–	–	45.8	–	–	36.9
COc1cc(C#N)c(N=C(SCC#N)N2CCOCC2)cc1OC	–	–	–	–	–	–	·
COc1ccc(CCOC(=O)c2ccc(NC(=O)CC#N)cc2)cc1	–	–	–	53.2	–	–	–
O=C(NCCCn1ccnc1)C(=O)c1c[nH]c2ccccc12	–	–	–	–	–	–	·
Nc1cc(-c2nn[nH]n2)ccc1F	–	–	–	42.6	–	–	–
CCOC(=O)c1c(-c2ccc(C)c(C)c2)csc1NC(=O)C1CC=CCC1C(=O)O (centres undefined)	–	–	–	40.5	–	–	38.6
CCC1(CC)Cc2ccccc2C2=C(C(=O)N3CCCCC3)C(=O)C(=O)N21	–	–	–	–	–	–	·
CC(C(=O)N1CCN=C1c1ccccc1)N1C(=O)c2ccccc2C1=O (centres undefined)	–	–	–	–	–	–	·
Cc1cccc(/C=C/C(=O)c2cc(Br)ccc(=O)c2O)c1	–	–	34.0	50.2	–	–	–
